{"source": "PubChem BioAssay", "data": [{"molecular_target": "Dickkopf-related protein 1 (Homo sapiens) (UniProt O94907)", "sequence (O94907 whole entry, looked up)": "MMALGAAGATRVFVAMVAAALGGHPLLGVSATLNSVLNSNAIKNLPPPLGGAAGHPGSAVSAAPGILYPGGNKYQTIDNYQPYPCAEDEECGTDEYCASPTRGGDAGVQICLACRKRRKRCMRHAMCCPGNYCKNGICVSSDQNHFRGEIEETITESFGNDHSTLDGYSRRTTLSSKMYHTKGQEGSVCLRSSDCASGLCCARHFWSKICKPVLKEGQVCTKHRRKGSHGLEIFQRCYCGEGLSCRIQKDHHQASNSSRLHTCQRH", "assay": "DKK1 binders on small-molecule microarrays, primary screen, biochemical, small-molecule microarray, 635 nm fluorescence scan (AID 1106);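 note: score merges emission near 667 nm with signal to noise over three replicate slides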", "conditions": "DKK1 binding, higher = more signal", "values": [{"smiles": "CN1C(=O)C2CC=C(C3=CCO[C@@H]3[C@H]3CCCN3S(=O)(=O)c3ccccc3[N+](=O)[O-])CC2C1=O", "note": "(some centres not stated)", "composite z-score": -0.261}, {"smiles": "COc1cccc(C)c1NC(=O)O[C@H]1[C@H](OC(=O)Nc2ccccc2)[C@@H](OC(=O)Nc2ccccc2)[C@@H](OC)O[C@@H]1CO", "composite z-score": 0.474}, {"smiles": "COCCCNC(=O)[C@@]1(c2ccc([N+](=O)[O-])cc2)CC(=O)N(C2CCCCC2)[C@@H]1c1ccc(CO)cc1I", "composite z-score": -0.582}, {"smiles": "CO[C@H]1O[C@H](CO)[C@@H](OC(=O)Nc2cccc(F)c2)[C@H](OC(=O)c2cc3ccccc3[nH]2)[C@H]1OC(=O)c1cc2ccccc2[nH]1", "composite z-score": 0.135}, {"smiles": "C=C(COC)/C(=C/C[C@@H](OC(C)=O)c1cccc(OCCO)c1)c1cnc2ccccc2c1", "composite z-score": 1.02}, {"smiles": "CCCC[C@@H](O)C1=C(C)Cn2c(=O)n(-c3ccccc3)c(=O)n2[C@H]1CO", "composite z-score": 0.0869}, {"smiles": "CCCCC(=C=CC[C@@H](O)c1ccccc1OCCO)C[C@@H](O)c1ccccn1", "composite z-score": 0.141}]}, {"test_system": "Inhibin beta A chain (activin A)", "assay": "INHBA (activin A) binders on microarrays, primary screen, biochemical, small-molecule microarray, 635 nm fluorescence scan (AID 1107);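 note: mouse activin A protein probed at 4.33 µg/mL on printed slides; score merges bound-protein fluorescence near 667 nm with spot signal-to-noise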", "conditions": "small-molecule microarray binding, higher = more signal", "values": [{"smiles": "C=CCNC(=O)[C@H]1[C@@H]2C(=O)O[C@@H](c3ccccc3)[C@@H](c3ccccc3)N2[C@@H](c2ccc(O)cc2)[C@]12C(=O)N(C(=O)OCCOC)c1ccc(C#Cc3ccc(OC)cc3)cc12", "composite z-score": 0.794}, {"smiles": "O=C1OC[C@@H](c2ccccc2)n2cc(/C=C/c3ccccc3)cc21", "composite z-score": 0.0778}, {"smiles": "COc1c(C)cc(-c2nc(-c3ccccc3)c3c(c2C)CO[Si]3(C(C)C)C(C)C)cc1C", "composite z-score": 0.698}, {"smiles": "C=C(CCCC)/C(=C/C[C@@H](OC(C)=O)c1cccc(OCCO)c1)c1cc(C(=O)OC)ccc1OC", "composite z-score": 0.863}, {"smiles": "CC1CC/C=C\\[C@H]2OC34C=CCN(C(C)C)C(=O)[C@H]3N(C(C)CO)C(=O)[C@@H]4C2C(=O)O1", "note": "(some centres not stated)", "composite z-score": 0.727}, {"smiles": "CCCCC(=C=CC[C@@H](O)c1ccc(OCCO)cc1)CCO", "composite z-score": 1.09}, {"smiles": "COc1ccc(C(=O)Nc2ccc(CN3C(=O)[C@]4(O[C@H](CC(=O)N(CCO)Cc5ccccc5)[C@@H]([Si](C)(C)c5ccc(OC)cc5)[C@@H]4C)c4ccccc43)cc2)cc1", "composite z-score": 0.842}, {"smiles": "COC(=O)[C@@]1(Cc2ccc(F)cc2)[C@H]2c3cc(C(=O)N(C)C)n(Cc4ccc(C(F)(F)F)nc4)c3C[C@H]2CN1C(=O)c1ccccc1", "composite z-score": 0.876}, {"smiles": "O=C(NCCN1CCOCC1)[C@@H]1c2ccccc2C(=O)N(CC23CC4CC(CC(C4)C2)C3)[C@H]1c1ccc(CO)cc1", "composite z-score": 0.471}, {"smiles": "CO[C@H]1O[C@H](CO)[C@@H](OC(=O)Nc2cccc(F)c2)[C@H](OC(=O)Nc2ccc3c(c2)OCO3)[C@@H]1OC(=O)Nc1ccc2c(c1)OCO2", "composite z-score": 0.663}, {"smiles": "CN(C)CCCCCCNC(=O)[C@@H]1C[C@@H]2C(=O)N[C@@H](CCCC[N+](C)(C)C)C(=O)N2[C@@H]1c1cccc(OCCO)c1", "composite z-score": -0.246}, {"smiles": "CN(C)C(=O)[C@]1(CCS(=O)(=O)c2ccccc2)N=C(c2ccc(OCCCO)cc2)O[C@@H]1c1ccccc1CN=[N+]=[N-]", "composite z-score": 0.869}, {"smiles": "CN1C(=O)C2C=CC(C(O)c3ccc([N+](=O)[O-])cc3)N(Nc3ccccc3)C2C1=O", "note": "(configuration not stated)", "composite z-score": 0.905}, {"smiles": "CCOC(=O)C[C@H]1[C@H](OC(=O)c2ccccc2-c2ccccc2)[C@@H](NC(=O)CC(C)C)c2cc(OCCCO)ccc2N1C(=O)c1ccccc1", "composite z-score": -0.105}, {"smiles": "O=C1C2C=CC(C(O)C3CC=CCC3)N(Nc3ccc([N+](=O)[O-])cc3)C2C(=O)N1c1ccccc1", "note": "(configuration not stated)", "composite z-score": 1.2}, {"smiles": "COc1cccc(C)c1NC(=O)O[C@H]1[C@H](OC(=O)Nc2ccc3c(c2)OCO3)[C@H](OC(=O)Nc2ccc3c(c2)OCO3)[C@@H](OC)O[C@@H]1CO", "composite z-score": 0.69}, {"smiles": "CC(C)(C)OC(=O)CC[C@]1(C(N)=O)N=C(c2ccc(OCCCO)cc2)O[C@H]1c1ccccc1N=[N+]=[N-]", "composite z-score": 1.23}, {"smiles": "C=CCN1C(=O)[C@]2(O[C@H](CCO)[C@@H]([Si](C)(C)c3ccc(OC)cc3)[C@@H]2C)c2cc(N3C(=O)c4ccccc4Oc4ccccc43)ccc21", "composite z-score": 0.206}, {"smiles": "C=C(/C=C\\CNS(=O)(=O)c1ccc(C)cc1)[C@H](O)[C@H]1CCCN1S(=O)(=O)c1ccccc1[N+](=O)[O-]", "composite z-score": 0.509}, {"smiles": "COC(=O)[C@@]1(Cc2ccc(F)cc2)[C@H]2c3cc(C(=O)N4CCCC4)n(C[C@H](O)CO)c3C[C@H]2CN1C(=O)c1ccccc1", "composite z-score": 0.549}, {"smiles": "O=C1O[C@H](c2ccccc2)[C@H](c2ccccc2)N2[C@H]1[C@@H](C(=O)O)[C@]1(C(=O)Nc3ccccc31)[C@H]2c1ccc(OCCO)cc1", "composite z-score": 0.601}, {"smiles": "COc1ccc(CCNC(=O)[C@@H]2c3ccccc3C(=O)N(C(C)C)[C@H]2c2ccc(CO)cc2)cc1", "composite z-score": -0.158}, {"smiles": "O=C1O[C@@H](c2ccccc2)[C@@H](c2ccccc2)N2[C@@H](c3ccc(OCCO)cc3)[C@]3(C(=O)Nc4ccc(C#CC5=CCCCC5)cc43)[C@@H](C(=O)Nc3nc4ccccc4s3)[C@H]12", "composite z-score": -0.289}, {"smiles": "C=C(COC)C(=O)CC[C@@H](OC(=O)c1ccccc1-c1ccccc1C(=O)O)c1ccccc1OCCO", "composite z-score": 1.34}, {"smiles": "CCOC(=O)C[C@H]1[C@H](OC(=O)Cc2ccc3c(c2)OCO3)[C@@H](NC(=O)CC(C)C)c2cc(OCCCO)ccc2N1C(=O)c1ccc2ccccc2n1", "composite z-score": 0.242}, {"smiles": "COC(=O)Cn1c(C(=O)N(C)C)cc2c1C[C@H]1CN(C(=O)c3ccccc3)[C@@](Cc3ccccc3)(C(=O)OC)[C@@H]21", "composite z-score": 0.865}, {"smiles": "C[C@@]1([C@@H](NS(=O)(=O)c2cccc3cccnc23)c2ccc(-c3ccccc3)cc2)C[C@H]1C1CCCCC1", "composite z-score": 0.638}, {"smiles": "COCCOC(=O)N1C(=O)[C@@]2(c3cc(C#CCC(C(=O)OC)C(=O)OC)ccc31)[C@H](C(N)=O)[C@H]1C(=O)O[C@H](c3ccccc3)[C@H](c3ccccc3)N1[C@@H]2c1ccccc1OCCO", "composite z-score": 0.486}, {"smiles": "CN1C(=O)C2CC=C(C3=CCO[C@@H]3[C@H]3CCCN3S(=O)(=O)c3ccccc3[N+](=O)[O-])CC2C1=O", "note": "(some centres not stated)", "composite z-score": 0.666}, {"smiles": "COc1cccc(C)c1NC(=O)O[C@H]1[C@H](OC(=O)Nc2ccccc2)[C@@H](OC(=O)Nc2ccccc2)[C@@H](OC)O[C@@H]1CO", "composite z-score": 0.525}, {"smiles": "COCCCNC(=O)[C@@]1(c2ccc([N+](=O)[O-])cc2)CC(=O)N(C2CCCCC2)[C@@H]1c1ccc(CO)cc1I", "composite z-score": 0.717}, {"smiles": "CO[C@H]1O[C@H](CO)[C@@H](OC(=O)Nc2cccc(F)c2)[C@H](OC(=O)c2cc3ccccc3[nH]2)[C@H]1OC(=O)c1cc2ccccc2[nH]1", "composite z-score": 0.0912}, {"smiles": "C=C(COC)/C(=C/C[C@@H](OC(C)=O)c1cccc(OCCO)c1)c1cnc2ccccc2c1", "composite z-score": 1.93}, {"smiles": "CCCC[C@@H](O)C1=C(C)Cn2c(=O)n(-c3ccccc3)c(=O)n2[C@H]1CO", "composite z-score": 0.146}, {"smiles": "CCCCC(=C=CC[C@@H](O)c1ccccc1OCCO)C[C@@H](O)c1ccccn1", "composite z-score": 0.624}]}]}
